Assay results reported in PubChem BioAssay (Tox21).
Results filed as inconclusive are left out. Calls of active or inactive are those of the source. Unless noted, calls come from the whole dose curve; as a rule, active = well fitted curve in the direction sought with a large enough effect in the repeat runs; inconclusive = weak or mixed curves; inactive = no such curve, though single readings can be large; an effect the other way counts as inactive or inconclusive. Positions of bridges follow the written chain, without caps; N, C: chain ends. Non-standard residues stand in square brackets, D forms with d. Residues, ends and D or L forms follow the SMILES beside them. hArg = N=C(N)NCCCC[C@H](N)C(=O)O; Mpa = O=C(O)CCS

Tests used:
[1] = qHTS assay to identify small molecule agonists of the peroxisome proliferator-activated receptor delta (PPARd) signaling pathway - cell viability counter screen (AID 743211); note: nearly all actives have a fitted effect of over 55% in size
Outline: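 Viability was measured as CellTiter-Glo luminescence (30 min, room temperature) in the same wells as the beta-lactamase readout. GeneBLAzer PPARd UAS-bla HEK293H cells received compound after 5 h plating and were incubated 17 h at 37 C.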

[2] = target: Peroxisome proliferator-activated receptor delta (Homo sapiens) (UniProt Q03181); assay: qHTS assay to identify small molecule agonists of the peroxisome proliferator-activated receptor delta (PPARd) signaling pathway (AID 743212; calls by dose curve)
Outline: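 HEK293H PPARd-bla cells; 5 h preincubation 37 C/5% CO2; compound (DMSO) 37 C; LiveBLAzer B/G FRET substrate 2 h RT; fluorescence intensity.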

[3] = qHTS assay to identify small molecule antagonists of the peroxisome proliferator-activated receptor delta (PPARd) signaling pathway - cell viability counter screen (AID 743213); note: nearly all actives have a fitted effect of over 50% in size
Outline: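 Agonist-stimulated (L165041, 300 nM final) HEK293H PPARd UAS-bla cells are exposed to compounds for 17 h at 37 C, and ATP-based luminescence (CellTiter-Glo) from the same wells reports cytotoxicity.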

[4] = target: Peroxisome proliferator-activated receptor delta (Homo sapiens) (UniProt Q03181); assay: qHTS assay to identify small molecule antagonists of the peroxisome proliferator-activated receptor delta (PPARd) signaling pathway (AID 743215; active = well fitted inhibition curve with a large enough effect in the signal ratio in the repeat runs, not every such curve was filed as active; the % refers to the signal ratio; note: series mostly up to about 62 µM)
Outline: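 PPARd UAS-bla HEK293H cells were pre-incubated 5 h at 37 C, then given test compounds in DMSO plus agonist L165041 (300 nM final). After 17 h at 37 C, beta-lactamase FRET substrate was added; fluorescence read after 2 h at room temperature.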

[5] = qHTS assay to identify small molecule antagonists of the farnesoid-X-receptor (FXR) signaling pathway - cell viability counter screen (AID 743221; active = well fitted cell-killing curve with a large enough effect in the repeat runs, not every such curve was filed as active; note: nearly all actives have a fitted effect of over 50% in size)
Outline: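 Cytotoxicity counter screen run in the FXR-bla reporter wells: HEK 293T cells exposed to compound with 50 uM (final) chenodeoxycholic acid for 16 h, 37 C, then viability measured by CellTiter-Glo luminescence after 30 min, room temperature.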

[6] = target: Vitamin D3 receptor (Homo sapiens) (UniProt P11473); assay: qHTS assay to identify small molecule antagonists of the vitamin D receptor (VDR) signaling pathway (AID 743223; active = well fitted inhibition curve with a large enough effect in the signal ratio in the repeat runs, not every such curve was filed as active; the % refers to the signal ratio)
Outline: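 Antagonist mode: compound added to VDR-bla cells alongside agonist 1alpha,25-dihydroxyvitamin D3 (3 nM final), incubation 16 h at 37C. Read-out is LiveBLAzer FRET fluorescence, 2 h at room temperature.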

[7] = target: Bile acid receptor (Homo sapiens) (UniProt Q96RI1); assay: qHTS assay to identify small molecule antagonists of the farnesoid-X-receptor (FXR) signaling pathway (AID 743217; active = well fitted inhibition curve with a large enough effect in the signal ratio in the repeat runs, not every such curve was filed as active; the % refers to the signal ratio)
Outline: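 FXR-UAS-bla HEK 293T cells pre-incubated 5 h at 37 °C, then exposed to compounds with chenodeoxycholic acid (50 uM final) for 16 h at 37 °C. Beta-lactamase reporter read by LiveBLAzer B/G FRET substrate fluorescence after 2 h at room temperature.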

[8] = qHTS assay to identify small molecule agonists of the farnesoid-X-receptor (FXR) signaling pathway - cell viability counter screen (AID 743218); note: nearly all actives have a fitted effect of over 45% in size
Outline: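 FXR-UAS-bla HEK 293T cells, plated 5 h at 37 C, were exposed to compounds for 16 h at 37 C. CellTiter-Glo was then added to the same wells as the bla readout; luminescence read after 30 min at room temperature.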

[9] = target: Bile acid receptor (Homo sapiens) (UniProt Q96RI1); assay: qHTS assay to identify small molecule agonists of the farnesoid-X-receptor (FXR) signaling pathway (AID 743220; active = well fitted activation curve with a large enough effect in the signal ratio in the repeat runs, not every such curve was filed as active; the % refers to the signal ratio)
Outline: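 Beta-lactamase reporter under UAS control in GeneBLAzer FXR HEK 293T cells (5000/well) measured with LiveBLAzer FRET substrate after 2 h at room temperature. Compound exposure lasted 16 h at 37C.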

[10] = target: Vitamin D3 receptor (Homo sapiens) (UniProt P11473); assay: qHTS assay to identify small molecule agonists of the vitamin D receptor (VDR) signaling pathway (AID 743222; calls by dose curve)
Outline: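 VDR-bla cells were plated 4 h at 37C/5% CO2, then exposed to compounds in DMSO for 16 h. After LiveBLAzer B/G FRET substrate addition and 2 h at room temperature, beta-lactamase reporter fluorescence was read.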
% is set by controls: 0 for no effect and ±100 for the full control effect.

Sequence of Bile acid receptor (Homo sapiens) (Q96RI1 whole entry, looked up): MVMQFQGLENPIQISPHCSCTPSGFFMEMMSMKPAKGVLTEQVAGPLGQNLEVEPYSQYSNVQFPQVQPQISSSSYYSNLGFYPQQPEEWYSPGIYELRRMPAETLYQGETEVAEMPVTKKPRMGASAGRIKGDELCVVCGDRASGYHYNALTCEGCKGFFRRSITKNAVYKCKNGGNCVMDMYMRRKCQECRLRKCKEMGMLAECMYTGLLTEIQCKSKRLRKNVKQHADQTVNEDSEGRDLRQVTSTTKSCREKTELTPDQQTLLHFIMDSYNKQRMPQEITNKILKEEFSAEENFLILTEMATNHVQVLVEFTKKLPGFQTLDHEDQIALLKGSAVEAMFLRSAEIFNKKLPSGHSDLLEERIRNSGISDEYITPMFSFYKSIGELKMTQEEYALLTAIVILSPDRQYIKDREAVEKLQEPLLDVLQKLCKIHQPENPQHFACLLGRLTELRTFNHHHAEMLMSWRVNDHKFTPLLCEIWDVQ
Sequence of Vitamin D3 receptor (Homo sapiens) (P11473 whole entry, looked up): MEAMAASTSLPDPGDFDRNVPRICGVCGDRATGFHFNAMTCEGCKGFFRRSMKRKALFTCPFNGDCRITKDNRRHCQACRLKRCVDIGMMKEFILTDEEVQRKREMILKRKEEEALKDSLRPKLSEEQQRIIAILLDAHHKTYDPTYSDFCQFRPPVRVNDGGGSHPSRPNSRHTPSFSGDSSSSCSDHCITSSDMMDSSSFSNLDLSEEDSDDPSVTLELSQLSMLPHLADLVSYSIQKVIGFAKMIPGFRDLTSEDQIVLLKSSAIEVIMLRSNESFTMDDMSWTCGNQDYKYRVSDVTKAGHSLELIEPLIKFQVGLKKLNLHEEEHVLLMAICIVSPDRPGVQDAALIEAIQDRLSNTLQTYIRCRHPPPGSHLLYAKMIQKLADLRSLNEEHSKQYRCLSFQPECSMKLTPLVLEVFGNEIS
Sequence of Peroxisome proliferator-activated receptor delta (Homo sapiens) (Q03181 whole entry, looked up): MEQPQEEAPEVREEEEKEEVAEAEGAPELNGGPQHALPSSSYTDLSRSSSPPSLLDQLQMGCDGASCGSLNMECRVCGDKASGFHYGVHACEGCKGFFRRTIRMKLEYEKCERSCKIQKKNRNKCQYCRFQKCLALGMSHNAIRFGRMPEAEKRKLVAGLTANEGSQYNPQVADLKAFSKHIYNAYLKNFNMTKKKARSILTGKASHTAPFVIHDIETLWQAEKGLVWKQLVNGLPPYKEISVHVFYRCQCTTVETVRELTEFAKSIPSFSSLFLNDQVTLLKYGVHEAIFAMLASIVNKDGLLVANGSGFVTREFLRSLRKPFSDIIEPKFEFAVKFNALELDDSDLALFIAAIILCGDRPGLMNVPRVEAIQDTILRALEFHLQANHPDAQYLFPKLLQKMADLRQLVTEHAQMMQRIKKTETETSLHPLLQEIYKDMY

CC1CCc2c(N3CCC(O)CC3)c(F)cc3c(=O)c(C(=O)O)cn1c23 (centres undefined)
inactive: outcome [1] | outcome [2] | outcome [3] | outcome [4] | outcome [5] | outcome [6]

CCCCCCCCCCOC(C)=O
inactive: outcome [1] | outcome [2] | outcome [3] | outcome [4] | outcome [5] | outcome [6]

NC(=O)[C@@H]1CSSCCC(=O)N[C@@H](CCCCN=C(N)N)C(=O)NCC(=O)N[C@@H](CC(=O)O)C(=O)N[C@@H](Cc2c[nH]c3ccccc23)C(=O)N2CCC[C@H]2C(=O)N1 ([Mpa][hArg]GDWPC-NH2; disulfide 1-7)
inactive: outcome [1] | outcome [2] | outcome [3] | outcome [7] | outcome [8] | outcome [9] | outcome [5] | outcome [10]

CCCCCCCCCCCCCCCCCC#N
inactive: outcome [1] | outcome [2] | outcome [3] | outcome [8] | outcome [5]

CC1CC(=O)CC(C)(C)C1 (centres undefined)
inactive: outcome [1] | outcome [2] | outcome [3] | outcome [8] | outcome [5] | outcome [10] | outcome [6]

CCN1CCCC1CN (centres undefined)
inactive: outcome [1] | outcome [2] | outcome [3] | outcome [4] | outcome [5] | outcome [10]

CC1(C)CC(OC(=O)CCCCCCCCC(=O)OC2CC(C)(C)NC(C)(C)C2)CC(C)(C)N1
inactive: outcome [1] | outcome [2] | outcome [3] | outcome [8] | outcome [5] | outcome [10] | outcome [6]

CCC(C(=O)OCCN1CCOC(c2ccccc2)C1C)c1ccccc1 (centres undefined)
inactive: outcome [1] | outcome [2] | outcome [3] | outcome [8] | outcome [5] | outcome [10]

C[C@@H](O)C(=O)O
inactive: outcome [1] | outcome [2] | outcome [3] | outcome [7] | outcome [9] | outcome [5] | outcome [10]

CO[Si](CCCn1c(=O)n(CCC[Si](OC)(OC)OC)c(=O)n(CCC[Si](OC)(OC)OC)c1=O)(OC)OC
inactive: outcome [1] | outcome [2] | outcome [3] | outcome [4] | outcome [5] | outcome [10] | outcome [6]

CCCCCCCCCOC(=O)CCCCC(=O)OCCCCCCC
inactive: outcome [1] | outcome [2] | outcome [3] | outcome [8] | outcome [5] | outcome [10]

COC(=O)CCCCC(=O)O
inactive: outcome [1] | outcome [2] | outcome [3] | outcome [4] | outcome [5]

C=Cc1ccc(C(C)(C)C)cc1
inactive: outcome [1] | outcome [2] | outcome [3] | outcome [7] | outcome [9] | outcome [5]

c1ccc2cnccc2c1
inactive: outcome [1] | outcome [2] | outcome [3] | outcome [8] | outcome [5] | outcome [10]

NCC1(Cc2noc(=O)[nH]2)CCCCC1
inactive: outcome [1] | outcome [2] | outcome [3] | outcome [4] | outcome [5] | outcome [10]

OC[C@@H](O)C(O)[C@@H](O)CO (some centres undefined)
inactive: outcome [1] | outcome [2] | outcome [3] | outcome [4] | outcome [10]

CCCC(=O)OCCC(C)CCC=C(C)C (centres undefined)
inactive: outcome [1] | outcome [2] | outcome [3] | outcome [4] | outcome [5]

Cc1ccc2c(c1)C(=O)c1ccccc1C2=O
inactive: outcome [1] | outcome [2] | outcome [3] | outcome [4] | outcome [5] | outcome [10]

CCCC(=O)OC/C=C(\C)CCC=C(C)C
inactive: outcome [1] | outcome [2] | outcome [3] | outcome [7] | outcome [8] | outcome [9] | outcome [5] | outcome [10] | outcome [6]

CNCCS(=O)(=O)O
inactive: outcome [1] | outcome [2] | outcome [3] | outcome [4] | outcome [5] | outcome [10]

C=CC/C=C/C
inactive: outcome [1] | outcome [2] | outcome [3] | outcome [7] | outcome [8] | outcome [9] | outcome [5]

CC(C)[C@H]1CC[C@H](C)C[C@@H]1O
inactive: outcome [1] | outcome [2] | outcome [3] | outcome [7] | outcome [9] | outcome [5] | outcome [10]

COc1ccc(CCO)cc1
inactive: outcome [1] | outcome [2] | outcome [3] | outcome [4] | outcome [5] | outcome [10] | outcome [6]

CCC/C=C(\C=O)CC
inactive: outcome [1] | outcome [2] | outcome [3] | outcome [8] | outcome [5] | outcome [10]

CC(=O)C1C(=O)C=C(C)OC1=O (centres undefined)
inactive: outcome [1] | outcome [2] | outcome [3] | outcome [7] | outcome [9] | outcome [5] | outcome [10] | outcome [6]

CC(S)C(C)S (centres undefined)
inactive: outcome [1] | outcome [2] | outcome [3] | outcome [7] | outcome [8] | outcome [9] | outcome [5] | outcome [10]

Cc1ccc(C(C)NC(=O)[C@@H](NC(=O)OC(C)C)C(C)C)cc1 (some centres undefined)
inactive: outcome [1] | outcome [2] | outcome [3] | outcome [7] | outcome [8] | outcome [9] | outcome [5]

Cc1ccc(C)c([N+](=O)[O-])c1
inactive: outcome [1] | outcome [2] | outcome [3] | outcome [4] | outcome [5] | outcome [10] | outcome [6]

CC(=O)O[C@@H]1CC2CCC1(C)C2(C)C (some centres undefined)
inactive: outcome [1] | outcome [3] | outcome [7] | outcome [8] | outcome [9] | outcome [5] | outcome [10] | outcome [6]

O=S(=O)(O)c1ccc2c(N=Nc3ccc(S(=O)(=O)O)c4ccccc34)c(O)c(S(=O)(=O)O)cc2c1
inactive: activity change, negative = cytotoxicity [1] 3.44% [at 5.95 µM] | activation [2] 0.0676% [at 5.95 µM] | ratio activity, negative = inhibition [4] 7.03% [at 6.26 µM] | activity change, negative = inhibition [7] -1.36% [at 5.95 µM] | viability change, negative = cytotoxic [8] 1.45% [at 5.95 µM] | activation [9] -0.449% [at 5.95 µM] | activity change, negative = cytotoxicity [5] -3.15% [at 5.95 µM] | activation [10] -5.96% [at 6.01 µM] | activity change, negative = inhibition [6] 8.98% [at 6.95 µM]
